Assay results as given in PubChem BioAssay (NCI).
The panel holds about 79,000 compounds, 15% with a hit somewhere; the sample as a whole holds those more often. Values without a mark were called inactive. Active and inactive are the calls of the source. Rule as the data show it: active = growth inhibition above about 70%; inactive = the rest.

How the values were obtained:
[1] = NCI Yeast Anticancer Drug Screen. Data for the rad50 strain (AID 155);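 also: 0% = growth of vehicle-only cultures of the same strain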; conditions: S. cerevisiae rad50 strain growth inhibition; at 50.0 µM; stronger effect = higher value
How it was run: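 Compounds were tested on a yeast strain with an engineered DNA damage repair alteration; the reported value is growth inhibition normalised to vehicle treatment.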

[2] = NCI Yeast Anticancer Drug Screen. Data for the sgs1 mgt1 strain (AID 161);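 also: 0% = growth of cultures given vehicle only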; conditions: S. cerevisiae sgs1 mgt1 strain, at 50.0 µM, stronger effect = higher value
How it was run: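 Growth of a repair-deficient yeast mutant was monitored after compound treatment and expressed as inhibition relative to vehicle-treated cultures.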

[3] = NCI Yeast Anticancer Drug Screen. Data for the cln2 rad14 strain (AID 165);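 also: 0% = growth equal to vehicle treated cultures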; conditions: S. cerevisiae cln2 rad14 strain, at 50.0 µM, stronger effect = higher value
How it was run: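 Relative to vehicle controls, growth inhibition of compound-treated cln2 rad14 yeast was recorded.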

[4] = NCI Yeast Anticancer Drug Screen. Data for the bub3 strain (AID 167); conditions: S. cerevisiae bub3 mutant strain, at 50.0 µM, stronger effect = higher value
How it was run: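 Growth of a checkpoint-deficient yeast mutant is measured after compound exposure. Values represent inhibition relative to vehicle.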

[5] = NCI Yeast Anticancer Drug Screen. Data for the mlh1 rad18 strain (AID 175); conditions: S. cerevisiae mlh1 rad18 strain growth inhibition; at 50.0 µM; stronger effect = higher value
How it was run: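 Test agents were incubated with a yeast strain of defined genotype (DNA damage repair defect). Inhibition of growth was derived by comparison with vehicle-exposed cultures.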

[6] = NCI Yeast Anticancer Drug Screen. Data for the mec2-1 strain (AID 157); conditions: S. cerevisiae mec2-1 strain, at 50.0 µM, stronger effect = higher value
How it was run: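 Readout is yeast growth inhibition, normalised to vehicle-treated controls, in the mec2-1 strain exposed to compound.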

Row | Compound | growth inhibition [1] | growth inhibition [2] | growth inhibition [3] | growth inhibition [4] | growth inhibition [5] | growth inhibition [6]
1 | CCc1nc2cc(F)ccc2[nH]c1=O | 17.3% | 28.9% | 21.4% | 40.9% | -7.55% | 
2 | COC1(OC)N=C(N)C2(C#N)C(C)=C3NCN(C)N=C3C12C#N (stereo unspecified) | 8.15% | -44% | -6.7% | -33.8% | -51% | 
3 | O=C(O)C1CC2CC2C1 (stereo unspecified) | 2.6% | -2.8% | 9.9% | 16.1% | 9.1% | 
4 | O=C(c1ccccc1)c1ccccc1-c1nc2ccccc2c(=O)o1 | 11.8% | 1.65% | 29.9% | 30.8% | -0.8% | 
5 | Clc1ccc2c(c1)N(C1CCCN(Cc3ccccc3)C1)c1ccccc1S2 (stereo unspecified) | 45.5% | 35.1% | 25.8% | 43.7% | 47% | 
6 | COc1cc2c(cc1C(CC(C)=O)c1cc(OC)c(OC)c(OC)c1)OCO2 (stereo unspecified) | -11.6% | -12% | -5.3% | 11% | -6.15% | 
7 | C=C(C)C(=O)NC(Cc1cnc[nH]1)C(=O)O (stereo unspecified) | 8.2% | 16.1% | 1.15% | 15.2% | 0.55% | 
8 | Cc1cc2c(=O)cc(-c3ccccc3Cl)oc2c(C(=O)O)c1C | -3.1% | -4.45% | 8.2% | -2.75% | -18.6% | 
9 | COc1ccc(-c2c(C(=O)O)cc(O)c3cc(OC)c(OC)cc23)cc1OC | 6.4% | 5% | 26.4% | 3.3% | -0.75% | 
10 | CCOC(=O)C1(C(=O)OCC)CCC(C(OC)OC)C(CC(=O)OC)C1 (stereo unspecified) | -2.45% | -5.2% | -6.5% | 26.4% | 16.4% | 
11 | Cc1ccc([N+](=O)[O-])cc1NC(=O)Oc1cc(=O)oc2ccccc12 | 3.2% | -6.9% | -18.1% | 1.7% | -0.75% | 
12 | C1CCCC(N2N=NC3C4CC(C5N=NN(C6CCCCCC6)C45)C32)CC1 (stereo unspecified) | 12.8% | 7.65% | 64.8% | -8.55% | 11.7% | 
13 | Cc1[nH]nc2c1NC(=O)OC2 | -3.1% | 1.5% | -23.4% | -8.15% | 2.45% | 
14 | COC1C(=O)OC(=O)C1OC (stereo unspecified) | -73% | -1.05% | -24.7% | -8.55% | 14.9% | 
15 | CC(C)CCc1ccc2ccc3cccc4ccc1c2c34 | -17.6% | -1.15% | -26.3% | -0.85% | -8.1% | 
16 | Nc1ccc(C(=O)N/C(=C\c2cccc([N+](=O)[O-])c2)c2nc3ccc(Cl)cc3[nH]2)cc1 | -10.1% | -25.3% | -17.9% | 1% | -15.9% | 
17 | Cc1ccc(S(=O)(=O)N2CCC(C(=O)N3CCCC3)(c3cccc(C)c3)CC2)cc1 | -55.5% | -46.4% | 0.1% | -38.5% | -43.1% | 
18 | OCc1ccccc1F | -42.4% | -20.6% | -15.3% | -15.1% | -36.2% | 
19 | Oc1ccc2ccc3[nH]cnc3c2c1 | -22.5% | -9% | 2.1% | -8.9% | 0.15% | 
20 | Cc1ccc2c(c1)[nH]c(=S)n2C=C1C(=O)CC(C)(C)CC1=O | -40% | -33.8% | 9.05% | -21.6% | -9.25% | 
21 | Cc1cc(Br)cc(C)c1NC(=O)C(=O)C(C(=O)c1ccncc1)C1OC(=O)c2ccccc21 (stereo unspecified) | -12.6% | -51.9% |  | 16.2% | -7.35% | 
22 | N=C(N=C(N)N)N1CCOCC1 | 8.95% | 9.75% | 32.7% | 30.1% | -0.55% | 
23 | CC(=O)NC1(C)C(C)C2CC1C(C)C2(C)C (stereo unspecified) | 13.2% | -44% | -0.55% | -30.6% | -34.6% | 
24 | COc1cc([C@@H]2c3cc4c(cc3[C@H](OC3OC5COC(C(C)C)OC5C(O)C3O)C3COC(=O)[C@@H]32)OCO4)cc(OC)c1OC (stereo partly specified) | 11.6% | 31% | 3.2% | 9.25% |  | 

Row | Compound | growth inhibition [1] | growth inhibition [2] | growth inhibition [3] | growth inhibition [4] | growth inhibition [5] | growth inhibition [6]
25 | [N-]=[N+]=Nc1ccnc2c(C(F)(F)F)cccc12 | -19.9% | -8% | -60.2% | -14.3% | -2.45% | 
26 | CN(N=O)C(=O)NC(CCCCNC(=O)OCc1ccccc1)C(=O)OCc1ccccc1 (stereo unspecified) | 5.95% | -2.8% | -22.4% | 11.6% | -11.2% | 
27 | Cc1cc2c3c(c1)CCCN3CCC2 | -12.1% | -9.85% | -30.9% | 3.1% | 2.8% | 
28 | COC(=O)CCC(=O)O |  | 11.2% | -8.05% | -2.05% |  | -0.1%
29 | COCC1OCCN1C (stereo unspecified) |  |  | 17.4% | 5.65% | -32.1% | 7.75%
30 | COCCCNC1=C(C#N)C(=O)NC(c2cccs2)S1 (stereo unspecified) |  | 3.45% | 1.25% | 5.3% | -34.8% | 0.15%
31 | O=C(Nc1ccc(NC(=O)OCc2ccccc2)c(Cl)c1)OCc1ccccc1 |  | 6.85% | -26.6% | 6.3% | 3% | 11.3%
32 | Brc1cccc(C2ON=C(c3ccccc3)N2C23CC4CC(CC(C4)C2)C3)c1 (stereo unspecified) |  | -1.75% | -14.7% | -7.55% | -7.7% | -7.45%
33 | COC(=O)/C=C\CC(=O)OC |  | -19.9% | -5.05% | -11% | -0.65% | -5%
34 | ClCC1CCN(Cc2ccccc2)CC1 |  | 6.7% | -17.4% | -10.5% | 6.9% | 13.9%
35 | c1ccc(N/N=C2/CSCc3ccccc32)cc1 |  | 91.5% (active) | 74.2% (active) | 80.8% (active) | 94.4% (active) | 68.8%
36 | NCCCCCC(=O)O |  | -17.6% | 8.2% | -22% | -8.4% | -25.4%
37 | Nc1ccc2ccc(NS(=O)(=O)N3CCCCC3)cc2c1 |  | 43.1% | 52.6% | 18.5% | 50.9% | 46.9%
38 | CCCC1c2c(ccc3ccccc23)Oc2ccc3ccccc3c21 |  | -19.6% | -2% | -13.7% | -1.35% | 2.4%
39 | CCOCCC(O)CC (stereo unspecified) |  | -4.9% | 17.7% | 9.8% | 14% | -31.2%
40 | COC(=O)C(C(=O)C(=O)Nc1c(Cl)cc([N+](=O)[O-])cc1Cl)c1nc2cc(C)c(C)cc2[nH]c1=O (stereo unspecified) |  | 20.8% | 14.3% | -4.85% | -9.75% | 3.1%
41 | COc1cc(-c2c(C)oc(C)c2C(C)=O)ccc1OCc1ccccc1 |  | -9.1% | 11.8% | 14.8% | 14.4% | -1.95%
42 | CNCC(OC)OC |  | 4.85% | 16.1% | 0% | 11.2% | -29.8%
43 | O=C1O/C(=C2/OC(=O)c3ccccc32)c2ccccc21 |  | -3.75% | -44% | 14.5% | -0.65% | -7.95%
44 | O=C(Nc1cccc([N+](=O)[O-])c1)OCC#CCOC(=O)Nc1cccc([N+](=O)[O-])c1 |  | 13.7% | 11.8% | 9.95% | 16.1% | 7.5%
45 | CCOC(=O)c1cn(Cc2ccccc2)c(=O)n1Cc1ccccc1 |  | 23.5% | -2.4% | 42.5% | 56.1% | 23.3%
46 | COC(=O)c1nsc(OC)c1Cl |  | 15.8% | 8.7% | 23.6% | 50.4% | -11.5%
47 | O=C1CC(SC(=S)N2CCCCC2)C(=O)N1c1ccccc1 (stereo unspecified) |  | -2.55% | -30.2% | 7.25% | 13.2% | 7.55%
48 | CC(=O)N/N=C1\NN(C(C)=O)C2(S1)C(=O)Nc1ccccc12 (stereo unspecified) |  | 68.8% | 78.5% (active) | 51.8% | 33.1% | 52%
